Source: PubChem
Tgondii IFNg = T. gondii growth inhibition with IFN-gamma, primary screen, cell-based. AID 1259416, 2018. activity change, negative = inhibition, % (test concentration not listed). 69,000 tested, 3.8% active. Toxoplasma gondii growth in IFN-gamma-treated host cells; active compounds read low; in the data active means activity change below about -70%, passing the limit was not always enough;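 further: host cells are HeLa cells infected with Toxoplasma gondii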
Numbers stand for hits; n = inactive; ! = not active in a repeat. The entries come from a sample that favours hits as a whole.

SMILES	Tgondii IFNg
Cc1ccc(Nc2nc(C(=O)Nc3cccc(Cl)c3)nc3ccccc23)cc1	n
COc1ccc(C(=O)c2sc3nc(C)cc(C(F)(F)F)c3c2N)cc1OC	n
COCCN1CCC(CN(C)C(=O)c2ccc(Cl)c(C)c2)C1 (centres undefined)	n
S=C(CCC(=S)Nc1ccc(Cl)cc1)Nc1ccc(Cl)cc1	n
CCO[C@H]1CC[C@@H]2[C@@H]1OCCN2C(=O)c1ccc2ccccc2c1	n
CN(c1cncc(C(=O)NC2CCCCC2)c1)S(=O)(=O)c1ccccc1	n
CCc1cc(=O)[nH]c(C2CCCN2C(=O)c2cc(OC)c(OC)c(OC)c2)n1 (centres undefined)	n
COc1ccc([C@H]2C/C=C\C[C@@H](c3ccc4c(c3)OCO4)NC(=O)CCC(=O)N2)c(OC)c1	n
Cc1ccc(-c2nc(C(=O)Nc3ccc4c(c3)OCCO4)c3n2CCCCC3)cc1	-94
Cc1cccc(-c2nnc(C)c(N3CCC(N4CCCCC4)CC3)n2)c1	n
Cc1cccc(N2CCc3c(COCCN(C)C)cncc3C2)n1	n
Cc1ccccc1-c1nc(CN2C(=O)CSc3ccc(S(=O)(=O)N4CCCC4)cc32)c(C)o1	-80.3
Cc1ccc2nc(-c3ccccn3)cc(C(=O)Nc3n[nH]c4nc(C)ccc34)c2c1	-99
CN(CCNC(=O)CCSc1ccc2c(c1)OCCO2)S(C)(=O)=O	n
Cc1ccc(-c2nc(Cn3nnc(-c4nc(-c5ccc(OC(C)C)cc5)no4)c3C)c(C)o2)cc1	n
CCC(C)NC(=O)Cn1c(=O)cc(-c2nc(C)no2)c2ccccc21 (centres undefined)	n
NC(=O)c1csc(-c2cc(NC3CCCC3)nc3[nH]ccc23)n1	-76
COc1cc(OC2CCN(C)CC2)ccc1Nc1ncc2c(n1)n(C1CCCC1)c(=O)n2C	n
Cc1cccc(N2CCN(c3nc(-c4ccc(Cl)cc4)nc4ccccc34)CC2)c1C	n
CCCNC(=O)N(C)C[C@H]1Oc2cc(C#C[C@H](C)O)ccc2S(=O)(=O)N([C@@H](C)CO)C[C@@H]1C	n
CC(C)(C)c1cc(C(F)(F)F)nc(SCCCNC(=O)CCc2ccccc2)n1	-74
COC(=O)c1cc(C2CC2)nc2c1c(=O)n(Cc1nc(-c3ccccc3)oc1C)c(=O)n2C	n
O=C(c1ccccc1F)N1CCc2c([nH]c3ccccc23)C1c1ccccc1 (centres undefined)	n
CCN1CCC2(CC1)CC(NC(=O)C1CCOC1)c1ccccc1O2 (centres undefined)	n
CC(=O)c1ccc(F)cc1-c1ccc(C(C)N2CCOCC2)cc1 (centres undefined)	n
SMILES	Tgondii IFNg
COCCN(Cc1cnn(C)c1)C(=O)c1ccc(C(C)(C)C)cc1	n
O=C(CCc1cc(Cl)no1)N1CCC[C@H](Cn2nnc(-c3ccccn3)n2)C1	n
O=c1c(CN2CCCCCC2c2cc(-c3ccc(F)cc3)no2)coc2ccccc12 (centres undefined)	n
COc1ccc(CN2C[C@@H]3CC[C@@](O)(c4ncccc4C)[C@@H]3C2)cc1	n
CC(C)n1c2ccccc2c2c1cc(C(=O)N1CCCCO1)n2C(=O)N(C)C	n
O=C(CCCc1ccc(-c2ccccc2F)cc1)Nc1ccc(O)cc1	-80.3
Cc1oncc1C(=O)N1CCC2(CC(NS(C)(=O)=O)C2)C1 (centres undefined)	n
Cn1ccnc1-c1ccc(N2CCN(C/C=C/c3ccccc3)CC2)nn1	n
CN1CCCN(C(=O)c2cc3c(c4ccccc4n3CC3CC3)n2S(C)(=O)=O)CC1	n
Cc1ccc(NC(=O)CNC(=O)C2CC(=O)N(CC(C)C)C2)c(F)c1 (centres undefined)	n
CC(=O)ON(CC(=O)Nc1ccccc1C(=O)c1ccccc1)C(C)=O	-77.1
CCN1C(=O)CCc2cc(NC(=O)c3ccc4c(c3)OCO4)ccc21	-87
c1csc(-c2nnc3n2C2(CCCC2)Cc2ccccc2-3)c1	-97
CCN1c2cc(C)ccc2-n2cccc2C12CCN(S(=O)(=O)c1ccc(OC)cc1)CC2	-91.4
CS(=O)(=O)CC(=O)N1Cc2cncn2CC(COCC2CCC2)C1 (centres undefined)	n
O=C(Nc1ccccc1-c1ccccc1)c1ccc2c(c1)[nH]c(=O)n2C1CCCC1	-92
COc1cccc(-n2c(=O)c(C(=O)NCc3ccc(F)cc3)c(O)c3cccnc32)c1	n
CC(=O)N1CCCC2(CCC(=O)N2Cc2cccnc2)C1 (centres undefined)	n
COc1ccc(S(=O)(=O)N(C)Cc2nc(C)ncc2-c2cc(C)no2)cc1	n
O=C(Cn1cnnn1)N1CCc2nnc(CCc3ccccc3)n2CC1	n
COc1cccc(CN2CCOC3(CCN(c4ncccn4)CC3)C2)c1	n
Cc1ccc(F)cc1NC(=O)C(=S)NCc1ccccc1	n
Cc1nn(C)c(Cl)c1CN(Cc1ccncc1)Cc1ccc(F)cc1	n
COc1ccc(-c2nc(Nc3ccccc3Cl)c3ccccc3n2)cc1	n
Cc1ccc(NC(=O)c2cc(-c3cnc(N4CCCC4)nc3)cn2CC2CC2)cn1	n
SMILES	Tgondii IFNg
Cc1oc(-c2ccc(C(C)C)cc2)nc1Cn1cnc2nc3c(cc2c1=O)CC(C)CC3 (centres undefined)	n
CN1CCN(C2=Nc3cc(Cl)ccc3Nc3ccccc32)CC1	-95!
COc1ccc(-c2cc(C(F)(F)F)nn2-c2nc(-c3ccc(C)cc3)cs2)cc1	n
CC(C)CNc1nc2c(cc1C(=O)NCC1CC1)CCN(c1ncccn1)CC2	n
CCC(C)NC(=O)c1nc(-c2ccc(C)cc2)n2c1CCCCC2 (centres undefined)	-92
Cc1ccc(S(=O)(=O)N2CCC3(CC3C(=O)Nc3cccc(F)c3)C2)cc1F (centres undefined)	n
CCc1nc(SCc2nnc(-c3ccc(C)cc3)o2)c2c(C)c(C)sc2n1	n
COc1cc(OC)nc(/C=C/c2ccccc2)n1	n
N#Cc1ccc(OCc2c(Cl)sc3ccc(Cl)cc23)cc1	n
CCCCS(=O)(=O)N1CCC2(CC1)CCn1c(-c3ccc(C(N)=O)cc3)cnc12	n
COc1ccc(-c2ccc3ncc4c(c3c2)n(-c2ccc(N3CCNCC3)c(C(F)(F)F)c2)c(=O)n4C)cn1	-89.7
Cc1cnc(CNC(=O)c2nc(-c3cn(C(C)C)c(C)n3)n3ccccc23)cn1	n
Cc1ccc2c(c1)C1(CC2)CCN(CC(=O)O)CC1	n
O=C1CCCN1c1ccc(Cl)c(Cl)c1	n
CN(C)C1CCN(C(=O)c2cnc(-c3noc4cc(-c5ccccc5)ccc34)s2)CC1	n
CS(=O)(=O)N1C[C@@H]2[C@H](C1)c1ccccc1[C@@H]2N1CCOCC1	n
CN1CCN(CCCN2c3ccccc3Sc3ccc(Cl)cc32)CC1	n
COc1cccc(-n2c(=O)c(C(=O)NCc3ccccc3Cl)c(O)c3cccnc32)c1	-91.0
Cc1cc(C)cc(NC(=O)CC(=O)NCC2CC(=O)N(C3CC3)C2)c1 (centres undefined)	n
CN1C(=O)N(Cc2cccnc2)C(=O)C12CCN(Cc1nccs1)CC2	n
COc1cccc(NC(=O)CN2C(=O)CCc3cc(S(=O)(=O)N4CCC(C)CC4)ccc32)c1	n
COc1ccccc1-n1c(=O)n(Cc2nc(-c3cccc(C)c3)oc2C)c(=O)c2cccnc21	n
COc1cccc(-n2c(=O)c(C(=O)Nc3ccccc3Cl)c(O)c3cccnc32)c1	n
Cc1oc(C2CCN(C(=O)Nc3cccc(F)c3C)CC2)nc1C(=O)N(C)C	-79.4
COC(=O)c1cc(OC)ccc1-c1ccc(NC(C)=O)cc1	n
SMILES	Tgondii IFNg
CC(=O)O[C@H]1C(=O)[C@@]2(C)[C@H]([C@H](OC(=O)c3ccccc3)[C@]3(O)C[C@H](OC(=O)[C@H](O)[C@@H](NC(=O)c4ccccc4)c4ccccc4)C(C)=C1C3(C)C)[C@]1(OC(C)=O)CO[C@@H]1C[C@@H]2O	-82.4!
O=C(c1cccnc1)N1CCC2(CCN(CC3CCOCC3)CC2)C1	n
CCC(c1cccnc1)N(C)C(=O)c1ccc(CO)o1 (centres undefined)	n
c1ccc(-c2nnc(-c3nc(NCCc4cccs4)c4ccccc4n3)o2)cc1	n
COc1ccc2c3c(n(C)c2c1)[C@@H](CO)N(C(=O)Nc1ccc(F)cc1)CC31CCN(S(=O)(=O)c2cccc(C)c2)CC1	-75.5
FC(F)(F)c1[nH]c2ccccc2c1CN1CCOCC1	n
CN(C)CCN1CCCC12CCCN(c1cnccn1)C2 (centres undefined)	n
C[C@H](Cn1c(C(F)(F)F)cc2cccnc21)NC(=O)Cc1ccc2c(c1)OCO2	n
